Bioassay records (PubChem BioAssay)
D2 PAM-1 – positive allosteric modulators of human D2 dopamine receptor; P14416; DiscoveRx D2 beta-arrestin cells, luminescence, 90 min; 100% = 57 uM dopamine signal; potentiation, % (no concentration beside the values); hit rate 0.23% among 360,000; AID 624464; in the data active means potentiation above about 50%
Target sequence (P14416 whole entry, looked up): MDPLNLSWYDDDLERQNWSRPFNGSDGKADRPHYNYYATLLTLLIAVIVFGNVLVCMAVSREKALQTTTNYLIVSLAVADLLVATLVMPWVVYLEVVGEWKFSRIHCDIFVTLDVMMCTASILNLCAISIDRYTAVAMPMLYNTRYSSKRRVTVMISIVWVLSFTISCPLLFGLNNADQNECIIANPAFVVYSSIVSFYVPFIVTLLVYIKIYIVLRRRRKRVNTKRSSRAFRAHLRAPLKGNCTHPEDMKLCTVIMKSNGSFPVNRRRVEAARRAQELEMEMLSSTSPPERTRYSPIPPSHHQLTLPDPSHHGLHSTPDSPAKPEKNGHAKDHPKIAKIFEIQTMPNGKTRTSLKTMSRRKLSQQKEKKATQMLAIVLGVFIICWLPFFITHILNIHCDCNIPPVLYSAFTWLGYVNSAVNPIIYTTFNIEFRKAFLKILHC
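D2 cells co-treated with compound plus 50 nM dopamine (EC20) for 90 min at 37 deg C to detect potentiation. Beta-arrestin recruitment was read as enzyme-fragment luminescence after 1 h at ambient temperature. Full response was set by 57 uM dopamine.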
D2 ag-1 – agonists of human D2 dopamine receptor; hit rate 0.53% among 340,000; P14416; activation, % at 2 µM; HEK293 T-REx D2 cells, calcium flux agonist mode;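 active means activation over 3 SD above normal in the single-dose calcium agonist read, cut at about 30% in these data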
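In this primary screen, compounds producing a positive calcium signal within 180 s of addition to tetracycline-induced, force-coupled HEK293 Trex D2 cells are flagged; cells are dye-loaded with a no-wash calcium kit beforehand.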
D2 ag-2 – agonists of human D2 dopamine receptor (beta-arrestin). DiscoveRx PathHunter D2 beta-arrestin, luminescence, 90 min; 100% = 57 uM dopamine signal. activation, % (concentration not given with the values). P14416. hit rate 0.084% among 360,000; in the data active means activation above about 40%
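DiscoveRx PathHunter D2 beta-arrestin cells (2,100/well) attached overnight, then compound-stimulated 90 min at 37 C in HBSS/10 mM HEPES/0.1% Tween-20 buffer; beta-galactosidase complementation read by luminescence after 1 h at ambient temperature. Dopamine 57 uM final (EC100) as control.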
D2 antagonist – D2 dopamine receptor (human) antagonism; P14416; inhibition, % at 10 µM; hit rate 2% among 340,000; HEK293 TREx D2 cells, calcium flux, dopamine EC80; in the data active means inhibition above about 30%; inactive means below that, where a call was filed
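Calcium mobilization kinetics were recorded at 1 s intervals in tetracycline-induced HEK293 T-REx D2 cells, first for 180 s after compound addition and then 180 s after EC80 dopamine.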
D2 PAM-2 – positively modulates the human D2 dopamine receptor allosterically; P14416; HEK293 T-REx D2, calcium flux, EC20 dopamine potentiation; potentiation, % at 10 µM; hit rate 0.34% among 340,000; AID 485347;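 active means potentiation over 3 SD above the plate norm, cut at about 30% in these data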
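Potentiation of an EC20 dopamine calcium response measured kinetically over 180 s, after a preceding 180 s compound-only read flagging agonists. Cells: inducible Hek293 Trex D2 line, 4000/well, cultured overnight at 30 C before dye loading.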
Each line names hits and unclear results; the compound was inactive in the other large screens. Rows were chosen to be rich in hits. Some 2.4% of all compounds tested hit in one or more screens of this group.

CCc1cccc(Nc2ncnc3onc(-c4ccc(F)cc4)c23)c1	none (no result: D2 PAM-1, D2 ag-2, D2 antagonist)
Cc1cc(C)cc(OCc2cc(=O)n3c(-c4ccccc4)csc3n2)c1	none (no result: D2 PAM-1, D2 ag-2, D2 antagonist)
CCCN(CCC)C(=O)c1c[nH]c2ccc(S(=O)(=O)N(C)c3ccc(OCC)cc3)cc2c1=O	none (no result: D2 PAM-1, D2 ag-2, D2 antagonist)
COc1cccc(NCc2ccc([N+](=O)[O-])s2)c1	D2 PAM-1 50
O=C1CSC(c2cccnc2)N1CCc1ccccn1 (stereo not drawn)	D2 antagonist 54.6
COc1ccccc1NC(=O)Nc1ccc(-n2ccc(C(F)(F)F)n2)cc1	D2 antagonist 71
C/C(=N\OC(=O)c1ccccc1F)c1nccs1	D2 PAM-2 40.7
NS(=O)(=O)c1cccc(NC(=O)COC(=O)/C=C/c2nc3ccccc3s2)c1	none (no result: D2 ag-1, D2 antagonist, D2 PAM-2)
Cc1ccc2c(c1)cc1c(=O)n(CC(=O)NC(C)CCc3ccccc3)nc(C)n12 (stereo not drawn)	none (no result: D2 PAM-1, D2 ag-2, D2 antagonist)
O=C(NC1CCCC1)c1cc(-c2ccc(Cl)cc2Cl)on1	D2 antagonist 30.8
COc1ccc(C(=O)Nc2ccc([N+](=O)[O-])cn2)cc1OC	none
COc1ccccc1C1CCN(Cc2cccc3ccccc23)CC1	D2 antagonist 81.6
COc1ccc([N+](=O)[O-])cc1NC(=O)c1csc(C)c1	none
COc1ccc(NC(=O)CSc2nc(O)cc(=O)n2-c2ccc(OC)cc2)cc1	D2 PAM-2 39.6
O=C(c1ccc(F)cc1)N1CCC(C(=O)N2CCN(Cc3ccc4c(c3)OCO4)CC2)CC1	D2 antagonist 31
O=C(Nc1ccc(NC(=O)c2cccs2)cc1)c1ccc2c(c1)OCCO2	D2 antagonist 34
CCCN(CCC)c1cc(C)nc2nc(-c3ccc(C(C)(C)C)cc3)nn12	none (no result: D2 PAM-1, D2 ag-1, D2 ag-2, D2 antagonist)
O=C1CC(NS(=O)(=O)c2ccc([N+](=O)[O-])cc2)CN1c1cccc(F)c1 (stereo not drawn)	D2 PAM-2 42
Cc1ccc(CN2C(=O)CCC2C(=O)NCCN2CCN(c3cccc(Cl)c3)CC2)cc1 (stereo not drawn)	D2 antagonist 44
O=C(NCc1ccncc1)c1cn(-c2ccccc2)nc1-c1cccnc1	none
O=C(Nc1ccccc1)c1cc(-n2cnnc2)ccc1Cl	none (no result: D2 ag-1, D2 antagonist, D2 PAM-2)
Cc1ccc(Nc2c(-c3ccc(C)o3)nc3ncccn23)cc1	none
CC(C)(C)C(=O)COC(=O)CCc1nc2ccccc2[nH]c1=O	D2 antagonist 31
Cc1cc2ncn(/N=C/c3ccc4c(c3)OCO4)c2cc1C	D2 antagonist 89
O=C(CN1C(=O)C(=O)c2ccccc21)c1ccccc1	none
Cc1cc(SCc2ccc(Br)cc2)nc(=O)[nH]1	none
O=C(COC(=O)c1ccc(O)cc1)Nc1ccc(OC(F)F)cc1	D2 antagonist 32
CSc1ccc(/C=N/n2c(C)nnc2C)cc1	D2 antagonist 35.3
O=C(CN1C(=O)COc2ccc(S(=O)(=O)Nc3ccccc3)cc21)NCc1ccccc1Cl	none (no result: D2 PAM-1, D2 ag-2, D2 antagonist)
CCOC(=O)N1CCN(CC(O)COc2ccccc2C(C)C)CC1 (stereo not drawn)	none
CCOc1cccc(-c2c(C(=O)N/N=C/c3cccs3)nnn2-c2nonc2N)c1	D2 antagonist 32
CC(=O)N1CCCc2cc(S(=O)(=O)N(C)CC(=O)Nc3ccc(C)cc3C)ccc21	none (no result: D2 PAM-1, D2 ag-2, D2 antagonist, D2 PAM-2)
COc1ccccc1NC(=O)COC(=O)CCC(=O)c1cccs1	none
CC(C(=O)N1CCc2ccccc21)N(C)CC(=O)Nc1cccc(F)c1 (stereo not drawn)	D2 antagonist 39
CCC(NS(=O)(=O)c1ccc(C)cc1)C(=O)N1CCC2(O)CCCCC2C1 (stereo not drawn)	D2 PAM-2 39
O=C(NC1CCCCC1)[C@H](O)[C@@H](O)C(=O)NC1CCCCC1	D2 antagonist 49
